Common to all, as to test: PBM; 200 nM protein, PBS
What all share (details): dsDNA, one strand shown

For assay [1], the target named is HESX1 (Homo sapiens, UniProt Q9UBX0 95-180, R165K).
Assay [2] has as its target HOXB4 (Homo sapiens, UniProt P17483 148-234).
Assay [3] has as its target SHOX (Homo sapiens, UniProt O15266 103-189).
Assay [4] addresses HESX1 (Homo sapiens, UniProt Q9UBX0 95-180).
The next assay addresses HOXA4 (Homo sapiens, UniProt Q00056 201-287, R217L).
Assay [5] concerns the target HOXB4 (Homo sapiens, UniProt P17483 148-234, V174I).
The target of assay [6] is ALX1 (Homo sapiens, UniProt Q15699 118-204, L144V).
Chain of ALX1 (Homo sapiens, UniProt Q15699 118-204, L144V) (Q15699 118-204 L144V): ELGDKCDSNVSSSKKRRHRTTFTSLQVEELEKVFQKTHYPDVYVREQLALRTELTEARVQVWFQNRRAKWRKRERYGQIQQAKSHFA
The target in assay [7] is ALX3 (Homo sapiens, UniProt O95076 139-225, N203Q).
Chain of ALX3 (Homo sapiens, UniProt O95076 139-225, N203Q) (O95076 139-225 N203Q): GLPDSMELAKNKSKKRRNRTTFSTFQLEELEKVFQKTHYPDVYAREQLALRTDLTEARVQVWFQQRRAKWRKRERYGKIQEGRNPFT
Assay [8] addresses SHOX (Homo sapiens, UniProt O15266 103-189, R173C).
The target in assay [9] is ALX1 (Homo sapiens, UniProt Q15699 118-204, L144R).
Chain of ALX1 (Homo sapiens, UniProt Q15699 118-204, L144R) (Q15699 118-204 L144R): as the sequence (Q15699 118-204 L144V) above, with V27R counted along it
Assay [10] addresses ALX3 (Homo sapiens, UniProt O95076 139-225).
The target of assay [11] is PROP1 (Homo sapiens, UniProt O75360 56-141).
Chain of PROP1 (Homo sapiens, UniProt O75360 56-141) (O75360 56-141): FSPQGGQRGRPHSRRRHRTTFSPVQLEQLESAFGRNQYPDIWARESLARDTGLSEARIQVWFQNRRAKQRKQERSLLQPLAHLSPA
In assay [12] the target is HESX1 (Homo sapiens, UniProt Q9UBX0 95-180, R109Q).
Chain of HESX1 (Homo sapiens, UniProt Q9UBX0 95-180, R109Q) (Q9UBX0 95-180 R109Q): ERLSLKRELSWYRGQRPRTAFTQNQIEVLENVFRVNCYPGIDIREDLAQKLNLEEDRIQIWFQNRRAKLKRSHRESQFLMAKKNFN
The target of assay [13] is PROP1 (Homo sapiens, UniProt O75360 56-141, R99H).
Chain of PROP1 (Homo sapiens, UniProt O75360 56-141, R99H) (O75360 56-141 R99H): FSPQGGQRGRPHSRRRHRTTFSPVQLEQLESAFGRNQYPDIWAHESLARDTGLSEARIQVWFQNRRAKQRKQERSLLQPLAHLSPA
In assay [14] the target is ALX3 (Homo sapiens, UniProt O95076 139-225, L168Q).
Chain of ALX3 (Homo sapiens, UniProt O95076 139-225, L168Q) (O95076 139-225 L168Q): as the sequence (O95076 139-225 N203Q) above, with L30Q, Q65N counted along it
The target of assay [15] is HESX1 (Homo sapiens, UniProt Q9UBX0 95-180, P111T).
Chain of HESX1 (Homo sapiens, UniProt Q9UBX0 95-180, P111T) (Q9UBX0 95-180 P111T): as the sequence (Q9UBX0 95-180 R109Q) above, with Q15R, P17T counted along it
Assay [16] addresses ALX3 (Homo sapiens, UniProt O95076 139-225, L168V).
The target in assay [17] is PROP1 (Homo sapiens, UniProt O75360 56-141, F88S).
Chain of PROP1 (Homo sapiens, UniProt O75360 56-141, F88S) (O75360 56-141 F88S): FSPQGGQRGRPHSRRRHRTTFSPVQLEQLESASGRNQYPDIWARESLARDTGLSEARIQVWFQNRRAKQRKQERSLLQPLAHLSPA
For assay [18], the target named is HESX1 (Homo sapiens, UniProt Q9UBX0 95-180, F115L).
Chain of HESX1 (Homo sapiens, UniProt Q9UBX0 95-180, F115L) (Q9UBX0 95-180 F115L): as the sequence (Q9UBX0 95-180 R109Q) above, with Q15R, F21L counted along it
The target in assay [19] is ALX3 (Homo sapiens, UniProt O95076 139-225, N203S).
Chain of ALX3 (Homo sapiens, UniProt O95076 139-225, N203S) (O95076 139-225 N203S): as the sequence (O95076 139-225 N203Q) above, with Q65S counted along it

Chain of SHOX (Homo sapiens, UniProt O15266 103-189, R173C) (O15266 103-189 R173C): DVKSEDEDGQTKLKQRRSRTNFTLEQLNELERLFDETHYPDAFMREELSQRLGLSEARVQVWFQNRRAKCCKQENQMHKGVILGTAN
Chain of HESX1 (Homo sapiens, UniProt Q9UBX0 95-180) (Q9UBX0 95-180): as the sequence (Q9UBX0 95-180 R109Q) above, with Q15R counted along it
Chain of HOXB4 (Homo sapiens, UniProt P17483 148-234, V174I) (P17483 148-234 V174I): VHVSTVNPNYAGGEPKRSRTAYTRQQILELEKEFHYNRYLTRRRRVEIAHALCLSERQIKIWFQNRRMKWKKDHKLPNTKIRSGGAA
Chain of HOXA4 (Q00056 201-287 R217L): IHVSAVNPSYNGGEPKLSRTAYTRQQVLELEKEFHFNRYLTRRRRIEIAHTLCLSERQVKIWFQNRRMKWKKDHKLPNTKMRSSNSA
Chain of HESX1 (Homo sapiens, UniProt Q9UBX0 95-180, R165K) (Q9UBX0 95-180 R165K): as the sequence (Q9UBX0 95-180 R109Q) above, with Q15R, R71K counted along it
Chain of HOXB4 (Homo sapiens, UniProt P17483 148-234) (P17483 148-234): as the sequence (P17483 148-234 V174I) above, with I27V counted along it
Chain of SHOX (Homo sapiens, UniProt O15266 103-189) (O15266 103-189): as the sequence (O15266 103-189 R173C) above, with C71R counted along it
Chain of ALX3 (Homo sapiens, UniProt O95076 139-225, L168V) (O95076 139-225 L168V): as the sequence (O95076 139-225 N203Q) above, with L30V, Q65N counted along it
Chain of ALX3 (Homo sapiens, UniProt O95076 139-225) (O95076 139-225): as the sequence (O95076 139-225 N203Q) above, with Q65N counted along it

Regarding AATTAATC, the binding signal in the assay with HESX1 [1] is 11.9 upbm affinity estimate (log intensity, higher = more binding, comparable within an allelic series); in the assay with HOXB4 [2] it was 13.2 upbm affinity estimate (log intensity, higher = more binding, comparable within an allelic series); in the assay with SHOX [3], 11.9 upbm affinity estimate (log intensity, higher = more binding, comparable within an allelic series); with HESX1 [4] it was 12 upbm affinity estimate (log intensity, higher = more binding, comparable within an allelic series); with HOXA4 it was 12.3 upbm affinity estimate (log intensity, higher = more binding, comparable within an allelic series); with HOXB4 [5], 13.9 upbm affinity estimate (log intensity, higher = more binding, comparable within an allelic series). Also, the binding signal with ALX1 [6] was 11.9 upbm affinity estimate (log intensity, higher = more binding, comparable within an allelic series); with ALX3 [7], 8.39 upbm affinity estimate (log intensity, higher = more binding, comparable within an allelic series); with SHOX [8] it was 9.4 upbm affinity estimate (log intensity, higher = more binding, comparable within an allelic series); in the assay with ALX1 [9], 11.6 upbm affinity estimate (log intensity, higher = more binding, comparable within an allelic series); with ALX3 [10], 12.5 upbm affinity estimate (log intensity, higher = more binding, comparable within an allelic series); with PROP1 [11] it was 11.2 upbm affinity estimate (log intensity, higher = more binding, comparable within an allelic series). The binding signal is 9.36 upbm affinity estimate (log intensity, higher = more binding, comparable within an allelic series) in the assay with HESX1 [12]; 11.1 upbm affinity estimate (log intensity, higher = more binding, comparable within an allelic series) in the assay with PROP1 [13]; 10.6 upbm affinity estimate (log intensity, higher = more binding, comparable within an allelic series) with ALX3 [14]; 10.7 upbm affinity estimate (log intensity, higher = more binding, comparable within an allelic series) with HESX1 [15]; 10.2 upbm affinity estimate (log intensity, higher = more binding, comparable within an allelic series) with ALX3 [16]; 7.81 upbm affinity estimate (log intensity, higher = more binding, comparable within an allelic series) with PROP1 [17]. The binding signal with HESX1 [18] is 7.79 upbm affinity estimate (log intensity, higher = more binding, comparable within an allelic series); in the assay with ALX3 [19], 8.52 upbm affinity estimate (log intensity, higher = more binding, comparable within an allelic series).
With AACAATTA, the binding signal with HESX1 [1] was 12 upbm affinity estimate (log intensity, higher = more binding, comparable within an allelic series); with SHOX [3] it was 11.5 upbm affinity estimate (log intensity, higher = more binding, comparable within an allelic series); with HESX1 [4] it was 12.2 upbm affinity estimate (log intensity, higher = more binding, comparable within an allelic series); with HOXA4 it was 11.9 upbm affinity estimate (log intensity, higher = more binding, comparable within an allelic series); with HOXB4 [5] it was 13.6 upbm affinity estimate (log intensity, higher = more binding, comparable within an allelic series); with ALX3 [7], 8.48 upbm affinity estimate (log intensity, higher = more binding, comparable within an allelic series). Besides, the binding signal in the assay with SHOX [8] was 9.19 upbm affinity estimate (log intensity, higher = more binding, comparable within an allelic series); in the assay with ALX3 [10], 12.2 upbm affinity estimate (log intensity, higher = more binding, comparable within an allelic series); in the assay with PROP1 [11] it was 11.1 upbm affinity estimate (log intensity, higher = more binding, comparable within an allelic series); with HESX1 [12], 8.73 upbm affinity estimate (log intensity, higher = more binding, comparable within an allelic series); in the assay with PROP1 [13], 11.2 upbm affinity estimate (log intensity, higher = more binding, comparable within an allelic series); with ALX3 [14], 10.3 upbm affinity estimate (log intensity, higher = more binding, comparable within an allelic series). The binding signal with HESX1 [15] was 10.6 upbm affinity estimate (log intensity, higher = more binding, comparable within an allelic series); in the assay with ALX3 [16] it was 9.75 upbm affinity estimate (log intensity, higher = more binding, comparable within an allelic series); with PROP1 [17], 7.78 upbm affinity estimate (log intensity, higher = more binding, comparable within an allelic series); in the assay with HESX1 [18], 7.66 upbm affinity estimate (log intensity, higher = more binding, comparable within an allelic series); in the assay with ALX3 [19], 8.6 upbm affinity estimate (log intensity, higher = more binding, comparable within an allelic series).
In the case of CAATTAAG, the binding signal with HESX1 [1] is 13 upbm affinity estimate (log intensity, higher = more binding, comparable within an allelic series); in the assay with HOXB4 [2], 13 upbm affinity estimate (log intensity, higher = more binding, comparable within an allelic series); with SHOX [3], 12.3 upbm affinity estimate (log intensity, higher = more binding, comparable within an allelic series); with HESX1 [4] it was 12.9 upbm affinity estimate (log intensity, higher = more binding, comparable within an allelic series); in the assay with HOXA4, 12.1 upbm affinity estimate (log intensity, higher = more binding, comparable within an allelic series); in the assay with HOXB4 [5], 13.7 upbm affinity estimate (log intensity, higher = more binding, comparable within an allelic series). Besides, the binding signal in the assay with ALX1 [6] is 11.7 upbm affinity estimate (log intensity, higher = more binding, comparable within an allelic series); with ALX3 [7] it was 8.48 upbm affinity estimate (log intensity, higher = more binding, comparable within an allelic series); with SHOX [8] it was 10.1 upbm affinity estimate (log intensity, higher = more binding, comparable within an allelic series); with ALX1 [9], 11.4 upbm affinity estimate (log intensity, higher = more binding, comparable within an allelic series); with ALX3 [10], 12.5 upbm affinity estimate (log intensity, higher = more binding, comparable within an allelic series); with PROP1 [11] it was 11.6 upbm affinity estimate (log intensity, higher = more binding, comparable within an allelic series). The binding signal with HESX1 [12] was 9.81 upbm affinity estimate (log intensity, higher = more binding, comparable within an allelic series); with PROP1 [13], 11.8 upbm affinity estimate (log intensity, higher = more binding, comparable within an allelic series); in the assay with ALX3 [14] it was 10.7 upbm affinity estimate (log intensity, higher = more binding, comparable within an allelic series); with HESX1 [15], 11.7 upbm affinity estimate (log intensity, higher = more binding, comparable within an allelic series); in the assay with ALX3 [16], 10.2 upbm affinity estimate (log intensity, higher = more binding, comparable within an allelic series); in the assay with PROP1 [17], 7.75 upbm affinity estimate (log intensity, higher = more binding, comparable within an allelic series). Moreover, the binding signal in the assay with HESX1 [18] is 7.88 upbm affinity estimate (log intensity, higher = more binding, comparable within an allelic series); in the assay with ALX3 [19], 8.56 upbm affinity estimate (log intensity, higher = more binding, comparable within an allelic series).
As for ATCAATTA, the binding signal with HESX1 [1] was 13.5 upbm affinity estimate (log intensity, higher = more binding, comparable within an allelic series); in the assay with HOXB4 [2], 13.4 upbm affinity estimate (log intensity, higher = more binding, comparable within an allelic series); with SHOX [3], 12.6 upbm affinity estimate (log intensity, higher = more binding, comparable within an allelic series); with HESX1 [4], 13.4 upbm affinity estimate (log intensity, higher = more binding, comparable within an allelic series); with HOXA4, 12.6 upbm affinity estimate (log intensity, higher = more binding, comparable within an allelic series); with HOXB4 [5], 14.1 upbm affinity estimate (log intensity, higher = more binding, comparable within an allelic series). Further, the binding signal is 12 upbm affinity estimate (log intensity, higher = more binding, comparable within an allelic series) in the assay with ALX1 [6]; 8.5 upbm affinity estimate (log intensity, higher = more binding, comparable within an allelic series) with ALX3 [7]; 10.1 upbm affinity estimate (log intensity, higher = more binding, comparable within an allelic series) with SHOX [8]; 11.8 upbm affinity estimate (log intensity, higher = more binding, comparable within an allelic series) in the assay with ALX1 [9]; 12.7 upbm affinity estimate (log intensity, higher = more binding, comparable within an allelic series) with ALX3 [10]; 11.8 upbm affinity estimate (log intensity, higher = more binding, comparable within an allelic series) with PROP1 [11]. Moreover, the binding signal with HESX1 [12] is 10.2 upbm affinity estimate (log intensity, higher = more binding, comparable within an allelic series); in the assay with PROP1 [13] it was 12.2 upbm affinity estimate (log intensity, higher = more binding, comparable within an allelic series); with ALX3 [14] it was 10.9 upbm affinity estimate (log intensity, higher = more binding, comparable within an allelic series); with HESX1 [15] it was 12.1 upbm affinity estimate (log intensity, higher = more binding, comparable within an allelic series); with ALX3 [16], 10.4 upbm affinity estimate (log intensity, higher = more binding, comparable within an allelic series); with PROP1 [17], 7.84 upbm affinity estimate (log intensity, higher = more binding, comparable within an allelic series). The binding signal is 8.22 upbm affinity estimate (log intensity, higher = more binding, comparable within an allelic series) with HESX1 [18] and 8.66 upbm affinity estimate (log intensity, higher = more binding, comparable within an allelic series) with ALX3 [19].

The values are drawn from article PMC11006913.
